# Reference: PubChem BioAssay (Tox21)
# A number with no mark means an inactive call. Records with an inconclusive call do not appear. Where a call stands in place of a potency, no number is given. Activity calls are given as the source filed them. Unless noted, calls follow the shape of the full dose curve.
# Key:
# [1] = qHTS assay to identify small molecule antagonists of the estrogen receptor beta (ER-beta) signaling pathway - cell viability counter screen (AID 1259382; active = well fitted curve in the direction sought with a large enough effect in the repeat runs; an effect the other way counts as inactive or inconclusive;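 also: HEK293T cells carrying ER-beta-UAS-bla reporter stimulated with estradiol; series mostly up to about 92 µM; nearly all actives have a fitted effect of over 55% in size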)
# Procedure, shortened: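 Cytotoxicity counter screen multiplexed with the beta-lactamase antagonist assay: GripTite HEK293T ER-beta-bla cells were treated 16 hr with test chemicals in the presence of 1nM 17-beta-estradiol, and viability was measured by CellTiter-Glo.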
# [2] = target: Estrogen receptor (Homo sapiens) (UniProt P03372); assay: qHTS assay to identify small molecule agonists of the estrogen receptor alpha (ER-alpha) signaling pathway in the presence of an antagonist (AID 1259383); also: nearly all actives have a fitted effect of over 15% in size; also: potency is read from the fitted curve at half-maximal effect; as to activation: top concentration of the series differs between compounds
# Procedure, shortened: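 Agonist-mode confirmation in the presence of the ER antagonist ICI-182,780 at 10.0nM final. Breast-derived VM7Luc4E2 reporter cells were exposed to compounds for 22hr, and ERE-driven luciferase was quantified by luminescence.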
# [3] = qHTS assay to identify small molecule agonists or antagonists of the thyroid stimulating hormone receptor (TSHR) signaling pathway - wild type cell line counter screen (AID 1259384)
# Procedure, shortened: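 Wild-type HEK293 cells were plated 18 h at 37 C/5% CO2, pin-dosed with compound plus Ro20-1724 medium, held 30 min at room temperature, then given cAMP-d2 and anti-cAMP-cryptate; fluorescence was read after 1 h. Fifteen concentrations, triplicate.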
# [4] = target: Thyrotropin receptor (Homo sapiens) (UniProt P16473); assay: qHTS assay to identify small molecule antagonists of the thyroid stimulating hormone receptor (TSHR) signaling pathway (AID 1259385); also: nearly all actives have a fitted effect of over 20% in size
# Procedure, shortened: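 TSHR-HEK293 cells were plated and held 18 h at 37C/5% CO2, then given compound plus Ro20-1724 and stimulated with TSH at 1.5 ng/mL final. After 30 min at room temperature, cAMP was detected with cAMP-d2/anti-cAMP-cryptate (1 h) by fluorescence.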
# [5] = qHTS assay to identify small molecule agonists of the estrogen receptor alpha (ER-alpha) signaling pathway in the presence of an antagonist - cell viability counter screen (AID 1259386; active = well fitted curve in the direction sought with a large enough effect in the repeat runs; an effect the other way counts as inactive or inconclusive;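 also: series mostly up to about 92 µM; cells exposed to compounds for 22 h at 37 °C before the viability read; nearly all actives have a fitted effect of over 30% in size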)
# Procedure, shortened: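 Cytotoxicity was measured in parallel with the ERE-luciferase agonist screen, in the same wells. The cells were VM7Luc4E2, which endogenously express ER-alpha, and treatment was with compounds plus 10.0nM ICI-182,780 for 22hr.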
# [6] = target: Progesterone receptor (Homo sapiens) (UniProt P06401); assay: qHTS assay to identify small molecule agonists of the progesterone receptor (PR) signaling pathway (AID 1346784); also: nearly all actives have a fitted effect of over 30% in size
# Procedure, shortened: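 HEK 293T PR-UAS-bla reporter cells, 2% charcoal-stripped FBS; 6 hr settle at 37C/5% CO2, compound (DMSO) 16 hr, LiveBLAzer B/G FRET substrate 2 hr RT, fluorescence intensity read.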
# [7] = target: Progesterone receptor (Homo sapiens) (UniProt P06401); assay: qHTS assay to identify small molecule antagonists of the progesterone receptor (PR) signaling pathway (AID 1346795; active = well fitted inhibition curve with a large enough effect in the signal ratio in the repeat runs, not every such curve was filed as active; the % refers to the signal ratio)
# Procedure, shortened: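 Beta-lactamase reporter, HEK293T PR-UAS-bla line; 2% charcoal-stripped FBS; 6 hr pre-incubation, 37C/5% CO2. Compound + R5020 1 nM final, 16 hr. LiveBLAzer B/G FRET substrate, 2 hr RT; fluorescence intensity read.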
# [8] = qHTS assay to identify small molecule agonists of the progesterone receptor (PR) signaling pathway - cell viability counter screen (AID 1346799); also: nearly all actives have a fitted effect of over 45% in size
# Procedure, shortened: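 HEK293T PR-UAS-bla, 3,000 cells/well, 2% charcoal-stripped FBS; 6 h settle, compound 16 h at 37C/5% CO2; LiveBLAzer 2 h RT, then CellTiter-Glo 30 min RT, luminescence read.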
# [9] = qHTS assay to identify small molecule antagonists of the progesterone receptor (PR) signaling pathway - cell viability counter screen (AID 1346798; active = well fitted curve in the direction sought with a large enough effect in the repeat runs; an effect the other way counts as inactive or inconclusive; also: series mostly up to about 92 µM; nearly all actives have a fitted effect of over 50% in size)
# Procedure, shortened: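 Luminescence readout (CellTiter-Glo, 30 min, RT) of viability in PR-UAS-bla HEK293T cells exposed to compound and R5020 agonist for 16 hr at 37C, 5% CO2; run in the same wells as the beta-lactamase reporter read.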
# Sequence of Estrogen receptor (Homo sapiens) (P03372 whole entry, looked up): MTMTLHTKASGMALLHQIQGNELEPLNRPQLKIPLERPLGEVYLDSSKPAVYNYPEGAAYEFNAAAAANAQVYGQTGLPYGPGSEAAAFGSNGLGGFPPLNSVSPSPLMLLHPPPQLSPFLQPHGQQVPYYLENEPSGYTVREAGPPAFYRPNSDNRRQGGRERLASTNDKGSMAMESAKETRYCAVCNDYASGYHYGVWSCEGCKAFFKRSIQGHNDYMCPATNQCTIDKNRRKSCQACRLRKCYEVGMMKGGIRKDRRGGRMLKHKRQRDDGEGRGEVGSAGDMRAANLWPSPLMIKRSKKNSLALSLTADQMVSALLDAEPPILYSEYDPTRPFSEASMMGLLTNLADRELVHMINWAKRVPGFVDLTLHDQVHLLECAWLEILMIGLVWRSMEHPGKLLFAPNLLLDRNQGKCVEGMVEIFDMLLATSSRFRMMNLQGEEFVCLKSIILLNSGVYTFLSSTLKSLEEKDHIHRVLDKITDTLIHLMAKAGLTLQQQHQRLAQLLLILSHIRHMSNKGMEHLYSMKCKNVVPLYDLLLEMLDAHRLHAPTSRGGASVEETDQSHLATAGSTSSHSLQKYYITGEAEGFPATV
# Sequence of Progesterone receptor (Homo sapiens) (P06401 whole entry, looked up): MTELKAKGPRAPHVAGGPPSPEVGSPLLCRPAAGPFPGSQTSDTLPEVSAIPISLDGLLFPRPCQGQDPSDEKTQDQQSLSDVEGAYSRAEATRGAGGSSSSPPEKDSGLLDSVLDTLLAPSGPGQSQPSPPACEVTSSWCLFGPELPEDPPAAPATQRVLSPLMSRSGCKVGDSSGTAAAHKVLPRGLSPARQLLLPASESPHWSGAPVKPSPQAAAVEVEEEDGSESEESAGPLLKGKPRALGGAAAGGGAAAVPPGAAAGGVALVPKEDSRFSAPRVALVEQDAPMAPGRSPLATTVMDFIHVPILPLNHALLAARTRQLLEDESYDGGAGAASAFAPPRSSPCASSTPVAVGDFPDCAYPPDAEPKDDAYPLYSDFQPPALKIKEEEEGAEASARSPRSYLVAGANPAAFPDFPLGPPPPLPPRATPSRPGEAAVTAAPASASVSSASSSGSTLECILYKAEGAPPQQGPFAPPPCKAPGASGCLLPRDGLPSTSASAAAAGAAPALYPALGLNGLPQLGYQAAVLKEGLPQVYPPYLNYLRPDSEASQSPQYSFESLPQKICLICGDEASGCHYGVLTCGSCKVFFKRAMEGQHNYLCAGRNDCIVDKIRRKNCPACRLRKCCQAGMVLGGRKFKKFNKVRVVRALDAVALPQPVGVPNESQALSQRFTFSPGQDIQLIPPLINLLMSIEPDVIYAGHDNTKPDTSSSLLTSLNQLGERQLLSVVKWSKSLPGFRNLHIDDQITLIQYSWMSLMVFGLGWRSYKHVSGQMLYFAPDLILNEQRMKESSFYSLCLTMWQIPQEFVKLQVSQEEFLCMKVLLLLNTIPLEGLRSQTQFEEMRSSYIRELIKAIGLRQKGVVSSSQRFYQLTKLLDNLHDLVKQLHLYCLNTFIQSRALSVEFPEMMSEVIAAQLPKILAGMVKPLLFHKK
# Sequence of Thyrotropin receptor (Homo sapiens) (P16473 whole entry, looked up): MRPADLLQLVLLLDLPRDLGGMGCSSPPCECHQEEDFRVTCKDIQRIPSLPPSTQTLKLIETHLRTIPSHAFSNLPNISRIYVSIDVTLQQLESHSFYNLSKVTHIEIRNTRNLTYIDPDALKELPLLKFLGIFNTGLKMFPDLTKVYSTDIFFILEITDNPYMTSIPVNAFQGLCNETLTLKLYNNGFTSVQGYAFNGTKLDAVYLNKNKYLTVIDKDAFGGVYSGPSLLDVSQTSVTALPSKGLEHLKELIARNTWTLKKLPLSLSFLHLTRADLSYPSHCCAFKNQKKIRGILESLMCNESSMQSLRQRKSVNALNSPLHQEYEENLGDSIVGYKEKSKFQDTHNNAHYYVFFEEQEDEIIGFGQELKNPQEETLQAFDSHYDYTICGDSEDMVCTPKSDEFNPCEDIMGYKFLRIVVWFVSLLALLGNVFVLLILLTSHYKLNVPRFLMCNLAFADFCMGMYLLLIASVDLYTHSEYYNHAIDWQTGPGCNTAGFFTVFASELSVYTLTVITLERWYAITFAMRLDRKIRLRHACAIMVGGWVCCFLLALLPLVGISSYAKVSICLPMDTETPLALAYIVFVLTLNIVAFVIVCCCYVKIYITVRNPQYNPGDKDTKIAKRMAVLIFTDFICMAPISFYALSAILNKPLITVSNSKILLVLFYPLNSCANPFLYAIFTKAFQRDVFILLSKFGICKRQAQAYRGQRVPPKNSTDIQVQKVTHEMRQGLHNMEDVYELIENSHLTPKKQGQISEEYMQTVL
smiles,measurement,setting,value
NCCOCCN,outcome,[1],inactive
same,Potency,[2],inactive
same,outcome,[3],inactive
same,outcome,[4],inactive
same,outcome,[5],inactive
same,Potency,[6],inactive
same,Potency,[7],inactive
same,outcome,[8],inactive
N#Cc1ccccc1O,outcome,[1],inactive
same,Potency,[2],inactive
same,outcome,[3],inactive
same,outcome,[4],inactive
same,outcome,[5],inactive
same,Potency,[6],inactive
same,Potency,[7],inactive
same,outcome,[9],inactive
same,outcome,[8],inactive
CC1(C)CC(OC(=O)CCCCCCCCC(=O)OC2CC(C)(C)NC(C)(C)C2)CC(C)(C)N1,"activity change, negative = cytotoxicity",[1],-21.6% [at 19 µM]
same,activation,[2],-0.324% [at 19 µM]
same,cAMP activity change,[3],-0.26% [at 18.9 µM]
same,"activity change, negative = inhibition",[4],-9.89% [at 19 µM]
same,activation,[6],0.194% [at 19 µM]
same,"activity change, negative = inhibition",[7],5.15% [at 18.9 µM]
same,"activity change, negative = cytotoxicity",[9],-13.3% [at 18.9 µM]
same,"activity change, negative = cytotoxicity",[8],0.742% [at 19 µM]
CC1=C(C(=O)O)N2C(=O)[C@@H](NC(=O)[C@H](N)C3=CCC=CC3)[C@H]2SC1,outcome,[1],inactive
same,Potency,[2],inactive
same,outcome,[3],inactive
same,outcome,[4],inactive
same,outcome,[5],inactive
same,Potency,[6],inactive
same,outcome,[9],inactive
same,outcome,[8],inactive
CCCCCC(C)O (stereo not given),outcome,[1],inactive
same,Potency,[2],inactive
same,outcome,[3],inactive
same,outcome,[4],inactive
same,outcome,[5],inactive
same,Potency,[6],inactive
same,outcome,[9],inactive
same,outcome,[8],inactive
CCCCOC(=O)[C@H](C)O,outcome,[1],inactive
same,Potency,[2],inactive
same,outcome,[3],inactive
same,outcome,[4],inactive
same,outcome,[5],inactive
same,Potency,[6],inactive
same,Potency,[7],inactive
same,outcome,[8],inactive
CN1C[C@@H]2C[C@H]1CN2c1cc2c(cc1F)c(=O)c(C(=O)O)cn2C1CC1,"activity change, negative = cytotoxicity",[1],7% [at 19 µM]
same,activation,[2],0.617% [at 19 µM]
same,cAMP activity change,[3],-2.22% [at 18.9 µM]
same,"activity change, negative = inhibition",[4],-7.57% [at 19 µM]
same,"activity change, negative = cytotoxicity",[5],-0.242% [at 19 µM]
same,activation,[6],6.66% [at 19 µM]
same,"activity change, negative = inhibition",[7],14.1% [at 18.9 µM]
same,"activity change, negative = cytotoxicity",[8],18.9% [at 19 µM]
C=CCCCCCCCCC(=O)OCCCC,outcome,[1],inactive
same,Potency,[2],inactive
same,outcome,[3],inactive
same,outcome,[4],inactive
same,outcome,[5],inactive
same,Potency,[6],inactive
same,Potency,[7],inactive
same,outcome,[8],inactive
CCN(CC)CCN,outcome,[1],inactive
same,Potency,[2],inactive
same,outcome,[3],inactive
same,outcome,[4],inactive
same,outcome,[5],inactive
same,Potency,[6],inactive
same,Potency,[7],inactive
same,outcome,[9],inactive
same,outcome,[8],inactive
CCC[C@@H]1C[C@@H](C(=O)N[C@@H]([C@H]2O[C@H](SC)[C@H](O)[C@@H](O)[C@H]2O)[C@@H](C)O)N(C)C1,outcome,[1],inactive
same,Potency,[2],inactive
same,outcome,[3],inactive
same,outcome,[4],inactive
same,outcome,[5],inactive
same,outcome,[9],inactive
CN(C)C(C)(C)CO,outcome,[1],inactive
same,Potency,[2],inactive
same,outcome,[3],inactive
same,outcome,[4],inactive
same,Potency,[6],inactive
same,Potency,[7],inactive
same,outcome,[9],inactive
same,outcome,[8],inactive
Cc1ccc2c(c1)C(=O)c1ccccc1C2=O,outcome,[1],inactive
same,Potency,[2],3.84 µM (active)
same,outcome,[3],inactive
same,outcome,[4],inactive
same,Potency,[6],inactive
same,Potency,[7],inactive
C=C(C)c1cccc(C(C)(C)N=C=O)c1,outcome,[1],inactive
same,Potency,[2],inactive
same,outcome,[3],inactive
same,outcome,[4],inactive
same,outcome,[5],inactive
same,Potency,[6],inactive
same,outcome,[9],inactive
same,outcome,[8],inactive
C=CC(=O)OCC1CCCO1 (stereo not given),outcome,[1],inactive
same,Potency,[2],inactive
same,outcome,[3],inactive
same,outcome,[4],inactive
same,outcome,[5],inactive
same,Potency,[6],inactive
same,outcome,[9],inactive
same,outcome,[8],inactive
Nc1nnnn1-c1ccccc1,outcome,[1],inactive
same,Potency,[2],inactive
same,outcome,[3],inactive
same,outcome,[4],inactive
same,outcome,[5],inactive
same,Potency,[6],inactive
same,Potency,[7],inactive
same,outcome,[9],inactive
same,outcome,[8],inactive
Cc1c(N)cccc1Cl,outcome,[1],inactive
same,Potency,[2],inactive
same,outcome,[3],inactive
same,outcome,[4],inactive
same,outcome,[5],inactive
same,outcome,[9],inactive
same,outcome,[8],inactive
CCCCCCCCCCCCCCCCCC#N,outcome,[1],inactive
same,Potency,[2],inactive
same,outcome,[3],inactive
same,outcome,[4],inactive
same,Potency,[6],inactive
same,Potency,[7],inactive
same,outcome,[9],inactive
same,outcome,[8],inactive
[O]=[Mo](=[O])=[O],"activity change, negative = cytotoxicity",[1],-3.58% [at 19 µM]
same,activation,[2],-1.83% [at 19 µM]
same,cAMP activity change,[3],-1.05% [at 18.9 µM]
same,"activity change, negative = inhibition",[4],4.59% [at 19 µM]
same,"activity change, negative = cytotoxicity",[5],-0.317% [at 19 µM]
same,activation,[6],1.92% [at 19 µM]
same,"activity change, negative = inhibition",[7],2.07% [at 18.9 µM]
same,"activity change, negative = cytotoxicity",[9],2.8% [at 18.9 µM]
same,"activity change, negative = cytotoxicity",[8],7.88% [at 19 µM]
CC1(C)Oc2ccc(C#N)cc2[C@@H](N2CCCC2=O)[C@@H]1O,outcome,[1],inactive
same,Potency,[2],inactive
same,outcome,[3],inactive
same,outcome,[4],inactive
same,Potency,[6],inactive
same,Potency,[7],inactive
same,outcome,[9],inactive
same,outcome,[8],inactive
CC(C)Cn1cnc2c1c(=O)n(C)c(=O)n2C,outcome,[1],inactive
same,Potency,[2],inactive
same,outcome,[3],inactive
same,outcome,[4],inactive
same,outcome,[5],inactive
same,Potency,[7],inactive
same,outcome,[9],inactive
C[Si]1(C)O[Si](C)(C)O[Si](C)(C)O[Si](C)(C)O[Si](C)(C)O1,outcome,[1],inactive
same,Potency,[2],inactive
same,outcome,[3],inactive
same,outcome,[4],inactive
same,outcome,[5],inactive
same,Potency,[6],inactive
same,outcome,[8],inactive
CC(=O)CCC1=C(C)CCCC1(C)C,outcome,[1],inactive
same,Potency,[2],inactive
same,outcome,[3],inactive
same,outcome,[4],inactive
same,outcome,[5],inactive
same,Potency,[6],inactive
same,outcome,[9],inactive
same,outcome,[8],inactive
CSc1cnccn1,outcome,[1],inactive
same,Potency,[2],inactive
same,outcome,[3],inactive
same,outcome,[4],inactive
same,Potency,[6],inactive
same,Potency,[7],inactive
same,outcome,[9],inactive
same,outcome,[8],inactive
CO/N=C(/C(=O)N[C@@H]1C(=O)N2C(C(=O)[O-])=C(C[n+]3ccn4ncccc43)CS[C@H]12)c1nsc(N)n1,outcome,[1],inactive
same,Potency,[2],inactive
same,outcome,[3],inactive
same,outcome,[4],inactive
same,outcome,[5],inactive
same,Potency,[6],inactive
same,Potency,[7],inactive
same,outcome,[9],inactive
same,outcome,[8],inactive
